Assay outcomes deposited in PubChem by Sanford-Burnham Center for Chemical Genomics.
A selection: hits, their analogues and other compounds. The true share with any hit is near 28%.
CYP2C19 act – increases human CYP2C19 enzyme activity; P33261; recombinant CYP2C19, luciferin-H EGE luminescence; active compounds read high; 0 = fully inhibited enzyme, 1 = untreated enzyme; activation factor at 5 µM; 96,000 tested, under 10 active; AID 1025;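 active = activation factor of at least 2 at 5 µM in the primary screen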;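 also: 0 = wells with 2.5 mM tranylcypromine and 1 = vehicle-only wells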
Mac1 fbg enh – enhancers of human CD11b/CD18 binding to fibrinogen | P05107+P11215 | K562 CD11b/CD18 adhesion to fibrinogen, ATPlite luminescence | activation, % at 10 µM | hit rate 0.07% among 93,000;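 active = 10 µM primary screen giving 50% or more activity, confirmed by 40% or more on retest at that dose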
CYP2C19 inhib – human CYP2C19 inhibition; hit rate 21% among 96,000; inhibition, % at 5 µM; P33261; CYP2C19 Supersomes, luciferin-H EGE luminescence, 30 min;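 active = CYP2C19 inhibition above a set limit at 5 µM in the primary screen, cut at about 50% in these data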;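 also: plate controls were negative control wells for no effect and 2.5 mM tranylcypromine positive control for full effect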
CYP2C9 activ – increases human cytochrome P450 2C9 activity | hit rate 1.4% among 96,000 | activation factor at 5 µM | recombinant CYP2C9, luciferin-H conversion, luminescence; active compounds read high; factor 1 = untreated enzyme, 0 = blocked | AID 1024 | P11712;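 active = activation factor of 2 or more for CYP2C9 at a 5 µM dose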;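 also: 0 = sulfaphenazole-blocked wells and 1 = vehicle-only wells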
Target sequence (P11712 whole entry, looked up): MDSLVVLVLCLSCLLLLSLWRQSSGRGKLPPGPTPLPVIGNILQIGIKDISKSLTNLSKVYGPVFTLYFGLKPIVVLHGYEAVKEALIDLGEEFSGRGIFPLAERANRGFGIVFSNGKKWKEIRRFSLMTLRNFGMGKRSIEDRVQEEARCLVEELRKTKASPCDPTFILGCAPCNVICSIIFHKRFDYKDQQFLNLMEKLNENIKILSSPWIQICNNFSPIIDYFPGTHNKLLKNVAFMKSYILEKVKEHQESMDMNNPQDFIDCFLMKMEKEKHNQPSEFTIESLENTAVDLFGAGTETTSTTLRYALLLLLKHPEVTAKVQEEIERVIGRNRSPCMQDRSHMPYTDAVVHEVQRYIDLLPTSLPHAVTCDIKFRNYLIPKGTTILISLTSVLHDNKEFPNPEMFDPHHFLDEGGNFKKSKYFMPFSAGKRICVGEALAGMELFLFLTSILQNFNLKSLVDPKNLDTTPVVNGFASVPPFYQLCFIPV
CYP2C9 inhib – inhibitors of human CYP2C9; CYP2C9 Supersomes, luciferin-H conversion, luminescence; hit rate 20% among 96,000; inhibition, % at 5 µM; P11712;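 active = blocking of liver enzyme CYP2C9 beyond about 50% at 5 µM, limit read from the data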
Mac1 fbg inh – blocks human CD11b/CD18 adhesion to fibrinogen; hit rate 0.54% among 93,000; inhibition, % at 10 µM; P05107+P11215; K562 CD11b/CD18 adhesion to fibrinogen, ATPlite luminescence; Mn2+ added to activate the integrin; AID 1497;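 active = primary inhibition of 50% or more at 10 µM, then 40% or more on retest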
Active calls of the source: *; / = no result shown.

SMILES | CYP2C19 act | Mac1 fbg enh | CYP2C19 inhib | CYP2C9 activ | CYP2C9 inhib | Mac1 fbg inh
COc1ccccc1CN(Cc1cc2cc(C)cc(C)c2[nH]c1=O)Cc1nnnn1CC1CCCO1 (stereo unspecified) | 0.4 | 5.8 | 62.8* | 0.4 | 56.5* | -1.1
O=C(Nc1ccc(Oc2cccnc2)cc1)c1ccccc1F | 0.1 | / | 93.1* | 0 | 96.6* | /
CCCS(=O)(=O)n1nc(-c2ccc(OC)cc2)cc1N | 0.1 | 4.7 | 94.4* | 0.1 | 86.8* | -8.2
COc1cc(C(=O)Nc2ccc(N(C)C)cc2)cc(OC)c1OC | 0.3 | -4.3 | 70.1* | 0.7 | 27.0 | 0.9
O=C(CC1(O)C(=O)N(CCc2ccccc2)c2ccccc21)c1ccco1 (stereo unspecified) | 0.3 | -3.1 | 70.8* | 0.3 | 74.0* | -2.6
CCOc1ccccc1NC(=O)c1ccccc1-c1nc(-c2ccccc2OC)no1 | 0.6 | -5.4 | 38.7 | 0.4 | 63.0* | 8.1
COc1ccccc1N1CCN(C2CCN(S(=O)(=O)c3ccc4ccccc4c3)CC2)CC1 | 0.8 | -2.2 | 15.4 | 1.4 | -40.4 | 9.1
Cc1noc(C)c1CSc1nnc(-c2ccccc2)n1N | 0.4 | -2.0 | 64.6* | 0.8 | 15.8 | -4.7
O=C(NC(Cc1ccccc1)c1ccc2c(c1)OCCCO2)c1ccccc1F (stereo unspecified) | 0.2 | -1.4 | 77.1* | 0.2 | 82.9* | 1.1
Cn1c(N)c(C(=O)COC(=O)C2=COCCO2)c(=O)n(C)c1=O | 0.9 | -3.2 | 10.2 | 0.8 | 20.4 | -12.6
CN(Cc1nc(-c2cccnc2)no1)S(=O)(=O)c1ccc(Br)cc1 | 0.7 | -0.1 | 29.3 | 0.6 | 38.3 | 20.0
Cc1cc(Cl)ccc1N(CC(=O)N=Nc1c(O)[nH]c2ccccc12)S(C)(=O)=O | 0.2 | 0.3 | 76.0* | 0.5 | 53.0* | 2.1
CC(NC(=O)CCC(=O)NC(C)C1COc2ccccc2O1)C1COc2ccccc2O1 (stereo unspecified) | 0.6 | -6.8 | 42.0 | 0.6 | 38.5 | -18.6
Cc1ccccc1CS(=O)(=O)CCC(=O)NCCCN1CCN(c2ccccc2F)CC1 | 1 | / | 2.5 | 1 | -3.7 | /
CCOC(=O)c1cccc(NC(=O)C2CCN(S(=O)(=O)c3cccs3)CC2)c1 | 0.1 | -2.3 | 88.1* | 0.2 | 83.8* | 11.2
O=C(NCc1ccco1)C1CCN(S(=O)(=O)N2CCC3(CC2)OCCO3)CC1 | 0.9 | 2.2 | 8.3 | 0.2 | 83.6* | -6.6
Cc1cccc(C)c1N(CC(O)Cn1c2ccccc2c2ccccc21)S(C)(=O)=O (stereo unspecified) | 0.2 | -4.5 | 80.0* | 0.3 | 72.3* | -4.9
O=C(COc1cc(Cl)c(Cl)cc1Cl)Nc1ccncc1 | 0 | / | 98.7* | 0 | 100.0* | /
O=C(Nc1cccc(O)c1)c1noc2c1CCCCC2 | 0.3 | -4.3 | 69.7* | 0.7 | 32.6 | 19.6
Cc1c(/C=N/N=C2\CCC3C4CCc5cc(O)ccc5C4CCC23C)cnn1C (stereo unspecified) | 0.9 | -3.1 | 14.1 | 0.8 | 23.0 | -6.0
C1CCc2c(nc3nnnn3c2NC2CCCC2)C1 | 0.9 | / | 7.4 | 0.8 | 16.2 | /
COc1ccc(C(NC(N)=O)c2ccccc2)cc1 (stereo unspecified) | 0.6 | -4.2 | 43.1 | 0.7 | 26.0 | -4.5
Cc1nn(-c2ccccc2)c(C)c1/C=N/N1CCN(c2ccccc2)CC1 | 0.9 | -2.8 | 10.4 | 0.9 | 8.9 | -37.9
CCOc1ccc(C2NC(=O)C(C#N)=C(S)N2c2ccc(C)cc2)cc1OC (stereo unspecified) | 1 | -0.8 | -1.4 | 0.5 | 46.7 | 3.3
O=C(c1ccccc1NS(=O)(=O)c1cccs1)N1CCCC1 | 0.9 | -2.0 | 7.8 | 0.9 | 8.8 | -7.4
SMILES | CYP2C19 act | Mac1 fbg enh | CYP2C19 inhib | CYP2C9 activ | CYP2C9 inhib | Mac1 fbg inh
Cc1cc(C)cc(N(CC(=O)NCc2ccco2)S(=O)(=O)c2c(C)noc2C)c1 | 0.2 | -2.6 | 81.9* | 0.3 | 67.3* | -13.3
COc1ccc(S(=O)(=O)Nc2ccc3c(c2)OCO3)cc1C(=O)O | 0.9 | 1.1 | 10.8 | 0.9 | 11.4 | -3.8
COc1ccc(S(=O)(=O)N/N=C(/C)c2cccc(NC(=O)c3ccccc3Cl)c2)cc1 | 0 | 17.6 | 97.2* | 0 | 95.1* | 10.5
COCCn1c(C)cc(C(=O)CSc2ccc(NC(C)=O)cc2)c1C | 0.1 | 2.1 | 93.3* | 0.9 | 6.5 | -8.0
CCCn1c(CNS(=O)(=O)c2ccc(C)cc2)nc2ccccc21 | 0.6 | -1.6 | 35.9 | 1.2 | -22.6 | -10.6
Cc1ccc2c(c1)OC(=O)CC2c1ccccc1 (stereo unspecified) | 0.3 | 0.9 | 67.8* | 0.5 | 46.8 | 13.8
CCc1cccc(CC)c1NC(=O)CN1CCN(c2ccccc2)CC1 | 0.3 | -1.1 | 65.6* | 0.2 | 82.8* | 27.1
O=C(Cc1ccc(-n2cnnn2)cc1)NC12CC3CC(CC(C3)C1)C2 | 0.9 | -0.4 | 5.4 | 0.8 | 24.7 | -2.7
CCCn1c(=O)[nH]c2ccccc21 | 1.1 | -4.3 | -5.5 | 1.3 | -32.8 | 0.5
c1ccc(-n2nnnc2Oc2cccc3cccnc23)cc1 | 0.1 | -0.6 | 89.9* | 2.7* | -165.9 | -13.3
COc1ccc(N2C(=O)[C@@H]3Cc4ccccc4CN3C2=O)cc1 | 1.1 | -0.6 | -5.1 | 1 | -2.9 | -4.6
Cc1cc(NC(=O)c2cn(C3CCCCC3)c(=O)c3c2c2ccccc2n3C)no1 | 0.4 | 13.9 | 59.6* | 0.2 | 84.4* | -8.2
CCOC(=O)Cc1csc(NC(=O)CSc2nnc(-c3ccc(C)cc3)o2)n1 | 0.6 | -2.5 | 38.0 | 0.2 | 83.8* | 4.1
N/C(Cc1ccc(Cl)cc1)=N\OC(=O)c1ccccc1 | 0.3 | -0.6 | 66.1* | 0.4 | 63.4* | -6.9
COc1cc(NC(=O)c2cccs2)c(C(=O)OCC(=O)NCc2ccco2)cc1OC | 0.7 | 87.0 | 26.9 | 0.2 | 82.4* | -2.7
O=C(Nc1ccc(Cl)cc1)OCCn1nnnc1C(c1ccccc1)N1CCOCC1 (stereo unspecified) | 0.7 | 7.7 | 34.7 | 0.4 | 64.6* | -13.2
CC1CCN(c2cc(=O)n(C3CCCCC3)c(=O)[nH]2)CC1 | 1 | 1.1 | -4.0 | 1 | -2.7 | 5.7
C=C(C)Cn1c(SCC(=O)O)nnc1-c1ccccc1 | 1 | -4.9 | -1.4 | 0.9 | 14.7 | 2.7
COc1cccc(C(=O)N(Cc2cc3cc(C)ccc3[nH]c2=O)CC2CCCO2)c1 (stereo unspecified) | 0.9 | 4.2 | 6.0 | 0.9 | 13.3 | 11.6
CCN(CC)S(=O)(=O)c1cccc2cccnc12 | 0.7 | -0.1 | 33.8 | 4.8* | -378.8 | -8.1
COC(=O)COc1ccc(S(=O)(=O)NCc2ccncc2)cc1 | 0 | -4.3 | 99.1* | 0.3 | 69.9* | 79.8*
O=C(CN1C(=O)CSc2ccccc21)Nc1ccccc1C(=O)N1CCOCC1 | 0.9 | -3.0 | 8.1 | 0.9 | 6.2 | -11.6
CCC(=O)Nc1nnc(SCCOC)s1 | 1.1 | -4.5 | -9.3 | 1.2 | -18.4 | 0.4
CNc1nn(-c2cccc(Cl)c2)nc1N | 0.8 | -1.8 | 18.4 | 0.8 | 23.0 | -4.9
COc1cccc(/C=N/n2nnc3c(cnn3-c3ccccc3)c2=O)c1 | 0.9 | / | 10.4 | 0.9 | 7.5 | /
CC(C)C(=O)Nc1cccc(NC(=S)NC(=O)c2ccccc2Cl)c1 | 0.7 | 1.4 | 26.5 | 1.1 | -7.4 | 20.6
O=C(Nn1cnnc1)c1ccccc1CCc1ccccc1 | 0.8 | -3.1 | 20.3 | 0.6 | 36.2 | -0.4
O=C(NCCNS(=O)(=O)c1ccccc1)c1cc(OCC(F)(F)F)ccc1OCC(F)(F)F | 0.8 | / | 25.0 | 0.9 | 6.3 | /
O=C(COC(=O)CCCSc1nc2ccccc2[nH]1)Nc1ccc(Cl)cc1 | / | 6.5 | / | / | / | 41.1
CC(=O)Nc1ccc(S(=O)(=O)NCc2ccc3c(c2)cc(C)n3C)cc1 | 0.7 | 9.0 | 32.7 | 0.5 | 47.1 | 10.3
